IL1B secr inh: inflammasome signaling inhibition, IL-1 beta readout; THP-1 LPS/ATP IL-1B secretion, AlphaLISA, 16 h; stronger effect = lower value; activity change, % at 57.5 µM; 4.7% of 360,000 active; AID 743279; in the data active = activity change below about -50%; inconclusive = mostly about -30% to -49%
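THP-1 cells pretreated 1 hr with compounds (up to 57.5 uM final), then stimulated with LPS (250 ng/mL final) plus ATP (1.25 mM final); secreted IL-1B measured by AlphaLISA after 16 hr, decreased signal indicating inhibition.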
HT1080-NT tox: kills 2HG-producing HT-1080-NT fibrosarcoma cells; Potency, µM (titrated, usually from 46.1 µM), without a hit: at the highest dose activity, negative = less viability, actives largely listed as cytotoxic; 1.6% of 360,000 active; HT-1080-NT fibrosarcoma viability, CellTiter-Glo ATP luminescence, 48 h;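 also: NT is the 2HG producing partner of a matched IDH1 knockdown line; potency is read from the fitted curve at half-maximal effect; 0% = DMSO-treated cells and -100% = media-only wells without cells; nearly all actives have a fitted effect of over 55% in size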
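Fibrosarcoma NT cells, 750 per well in 5% FBS RPMI, were exposed to compound for 48 hours. Viability: CellTiter-Glo luminescence.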
KB-V1 MDR tox: kills drug-selected multidrug resistant KB-V1 cells | KB-V1 MDR cells viability, CellTiter-Glo, 72 h | Potency, µM (titrated, usually from 46.1 µM), hits mostly cytotoxic | 3.4% of 400,000 active | AID 1347076; also: potency is read from the fitted curve at half-maximal effect; nearly all actives have a fitted effect of over 60% in size
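Cells of the MDR subline KB-V1 are plated, dosed with compound at multiple concentrations, and incubated 72 h at 37 degrees C; CellTiter-Glo is then added and luminescence read after 10 min.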
HT1080 IDH1KD tx: HT-1080 IDH1 knockdown cell toxicity (counter line); Potency, µM (titrated, usually from 46.1 µM), inactives show at the highest dose activity, negative = toxicity, actives largely listed as cytotoxic; 2% of 360,000 active; HT-1080 IDH1 knockdown viability, ATP luminescence, 48 h; AID 686971;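 also: potency is read from the fitted curve at half-maximal effect; 0% = DMSO wells and -100% = cell-free medium wells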
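Using the IDH1-knockdown HT-1080 line run in the same batch and compound series as the NT line, viability after 48 h at 37 °C was determined by CellTiter-Glo luminescence and expressed as % activity.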
KB-3-1 tox: kills parental KB-3-1 adenocarcinoma cells; KB-3-1 viability, CellTiter-Glo ATP luminescence, 72 h; Potency, µM (series often up to 46.1 µM), hits mostly cytotoxic; 1.4% of 400,000 active; also: potency is read from the fitted curve at half-maximal effect; nearly all actives have a fitted effect of over 60% in size
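Parental KB-3-1 viability, qHTS format: 72 h compound exposure, 37 °C; CellTiter-Glo; media-only wells and DMSO plates as controls; concentration-effect fits on corrected data.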
An asterisk follows results filed as active; i = inactive; u = inconclusive; x = no result given. Hits are enriched below; roughly 8.8% of the tested compounds scored in any of these assays. Unless noted, calls follow the shape of the dose curve; as a rule, active = well fitted curve in the direction sought with a large enough effect; inconclusive = small, poorly fitted or top-dose-only effect, or another doubt; inactive = no such curve, though single readings can be large; an effect the other way counts as inactive or inconclusive. Unless noted, % is scaled to controls: 0 for no effect and ±100 for the full control effect.

SMILES	IL1B secr inh	HT1080-NT tox	KB-V1 MDR tox	HT1080 IDH1KD tx	KB-3-1 tox
CCN(c1ccccc1)S(=O)(=O)c1ccc(Cl)c(NC(=O)CSc2ncn[nH]2)c1	-4	-2%	23µM*	3%	i
Cc1ccc(NC(=O)[C@H](Cc2ccccc2)NC(=O)[C@@H]2Cc3ccccc3CN2)c(C)c1	17	-13%	i	-5%	i
Cc1ccc(/C=N/NC(=O)c2cc(-c3ccncc3)nc3ccccc23)o1	59	u	i	1.8µM*	5.8µM*
COc1ccc(NC(=S)N2CCC3CC2c2cc(-c4ccc5c(c4)OCO5)ccc23)c(OC)c1 (stereo not drawn)	17	-17%	i	-22%	u
O=C(c1cc2sccc2n1Cc1ccccc1)N1CCN(c2nc3ccccc3s2)CC1	-3	-5%	i	8.2µM*	i
CCCn1nc([N+](=O)[O-])c(C(C#N)c2nc3ccccc3s2)c(Cl)c1=O (stereo not drawn)	-102*	2.8µM*	5.8µM*	1.1µM*	u
COc1cc(Cn2c(=O)oc3ccc(C)cc32)ccc1OCCC(C)C	x	x	u	x	i
c1ccc(-c2nc(N3CCCCC3)nc3ccccc23)cc1	0	-8%	i	-12%	i
COc1ccc2c(Sc3ccc(Cl)cc3)c(C(=O)N3CCCCC3)[nH]c2c1	x	x	i	x	i
CCOc1cc(/C=N\NC(=O)Cc2ccccc2)ccc1OCC(=O)Nc1ccc(C)c(C)c1	18	4%	u	10%	u
S=C(Nc1cccc(Cl)c1)N(CCCN1CCCC1)Cc1cccn1Cc1ccc(Cl)cc1	-101*	16µM*	12µM*	18µM*	u
O=C(C[C@H]1C[C@H](C(=O)N2CCCCC2)[C@@]2(CCc3ccccc3)c3[nH]c4ccc(Cl)cc4c3CCN2C1=O)NCCCn1ccnc1	-58*	u	i	u	i
COc1ccc(Nc2nnc(C)c(=O)[nH]2)c(OC)c1	6	u	i	9%	i
CC(C)C(=O)Nc1nnc(CSCc2ccccc2F)s1	6	4%	18µM*	0%	i
CN(C)N1C(N)=C(C#N)C(c2cccc3ccccc23)C2=C1CC(c1ccccc1)CC2=O (stereo not drawn)	-20	u	21µM*	u	13µM*
Cc1ccc([N+](=O)[O-])cc1NC(=S)NCCc1ccccc1	-9	-1%	u	-1%	i
CCOC(=O)C1=CC[C@@H](c2ccccc2)N(S(=O)(=O)c2ccc(C)cc2)[C@H]1C#N	-25	16µM*	i	u	i
CC1(C(=O)NS(=O)(=O)c2cccc(F)c2)CCN1C(=O)CCc1ccccc1 (stereo not drawn)	12	28%	i	5%	i
CCN1CCN(c2ccc(S(=O)(=O)N3CCCC3)cn2)CC1	-3	9%	i	2%	i
Cc1c(C(=O)N2CCC(C)CC2)oc2ccc3c(c12)C(O)CC1(CCCCC1)O3 (stereo not drawn)	-21	u	i	9.2µM*	u
CCn1ncc(/C=N\NC(=O)c2csc3ccccc23)c1C	19	u	u	5.2µM*	6.5µM*
O=C1NC2(CCC3(CC2)OCCO3)NN1c1ccccc1	-1	6.5µM*	i	7.3µM*	i
COc1ccc(OCCC(=O)OCC(=O)Nc2ccc(S(=O)(=O)N3CCOCC3)cc2)cc1	-65*	-11%	i	-11%	i
C=CCc1ccccc1OCCNCc1ccccc1	-91*	-1%	i	u	i
Cc1noc(Cn2c(=O)c3cc4c(cc3n(CC(=O)Nc3cccc(Cl)c3)c2=O)OCO4)n1	x	x	i	x	i
SMILES	IL1B secr inh	HT1080-NT tox	KB-V1 MDR tox	HT1080 IDH1KD tx	KB-3-1 tox
COc1cccc(CNC(=O)C(=O)Nc2ccc3nc4n(c(=O)c3c2)CCCCC4)c1	x	x	i	x	i
O=C(CN1C(=O)C2(OCCO2)c2ccccc21)c1ccc(Cl)cc1	3	-1%	21µM*	-2%	i
S=C1NC2(CCCCC2)NN1c1ccccc1	22	u	i	u	i
Cn1c(C2CCCCC2)nc2ccccc21	-19	-5%	i	-7%	i
O=C(Cc1cccc2ccccc12)N/N=C/c1ccc2cccc(O)c2n1	30	u	u	23µM*	i
COc1ccc(Cl)cc1NS(=O)(=O)c1cccc(C(=O)NCCCN2CCOCC2)c1	11	0%	i	0%	i
C(=N/Nc1nc(-c2ccccc2)cc(-c2ccccc2)n1)/c1cccnc1	-53*	-16%	u	-10%	u
Cc1ccc(-c2nnc(N3CCN(C(=O)COc4ccccc4)CC3)c3ccccc23)cc1	-79*	u	2.6µM*	u	18µM*
CCc1cccc2sc(N3CCN(C(=O)c4ccc([N+](=O)[O-])o4)CC3)nc12	-103*	-25%	u	u	u
CCN(CC)S(=O)(=O)c1ccc(/C=C/C(=O)Nc2cccc(F)c2)cc1	-22	-10%	i	-18%	i
Cc1noc(C)c1COc1ccc(C(=O)NNC(=O)c2ccccc2)cc1	20	u	7.3µM*	15µM*	4.6µM*
C=CCn1cc(/C=N/Nc2nc3ccccc3[nH]2)c2ccccc21	-95*	21µM*	u	16µM*	i
CCOC(=O)N/N=C/c1cn(CCCOc2ccccc2)c2ccccc12	-29	-22%	u	-28%	i
CCOc1ccc(C(=O)NC(=S)NCc2cccnc2)cc1[N+](=O)[O-]	8	0%	i	1%	i
CN(C(=O)CC1C(=O)NCCN1Cc1ccc(F)c(F)c1)C1CCOCC1 (stereo not drawn)	7	0%	i	5%	i
CCOc1ccc(S(=O)(=O)N(CC(=O)N/N=C/c2cccs2)c2ccc(C)cc2)cc1	-5	u	23µM*	u	i
CCNc1ccccc(C(=O)/C=C/c2ccc3c(c2)OCO3)c1=O	-9	-25%	i	-18%	i
COc1ccc(/C=C/C(=O)NC(=S)NNC(=O)Cc2cccs2)cc1	71	15µM*	u	16µM*	u
CCCOc1ccc(-c2c(C(=O)N/N=C(\C)c3cccs3)nnn2-c2nonc2N)cc1	47	7%	i	9%	i
Cc1noc(C)c1-c1ccc(C(=O)Nc2cccc(C(F)(F)F)c2)c2occc12	-7	u	i	u	i
Cc1ccc(NS(=O)(=O)c2ccc(NC(=O)CSc3ccc(Cl)cc3)cc2)c(C)c1	-14	16µM*	i	u	u
O=C(/C=C/c1ccc(-c2ccccc2[N+](=O)[O-])o1)c1ccc(Br)cc1	-66*	u	i	u	i
COc1ccc2[nH]c(=O)c(CN(C(C)=O)c3cc(C)ccc3C)cc2c1	11	1%	i	-1%	i
O=C1C2CC=CCC2C(=O)N1c1cccc(OS(=O)(=O)c2ccc3ccccc3c2)c1 (stereo not drawn)	9	-23%	21µM*	-22%	i
